Hit rate of the full screen: of about 300,000 compounds, about 37,000 (12%) were called active. Shown is part of a subset that was picked to be rich in actives. Unmarked numbers belong to inactive results. Cut-off read from the data, not from the text of the source: active = max response mostly above about 13% (no sharp cut-off); inactive = mostly below about 14%.

The assay is described as follows: Cycloheximide Counterscreen for Small Molecule Inhibitors of Shiga Toxin. Note: read at 38.3 µM for the half of the compounds with a filed dose; 0% is about no effect. Conditions: cell reporter, cycloheximide protein synthesis inhibition counterscreen; stronger effect = higher value.
Consider `Cn1c(=O)n(C)c2cc(C(=O)Nc3ccc4c(c3)OCO4)ccc21`, for which the max response was 21.7% (active).

For the molecule `Cc1cccc(CCNC(=O)Cn2ncc3c([nH]c4ccc(C)cc43)c2=O)c1`, the max response is -2.84%.

As to `COC(=O)c1cc(NC(=O)c2nn(C)c(=O)c3ccccc23)cc(C(=O)OC)c1`, the max response is -2.61%.

As for `CCOc1ccc(NC(=S)N2CCCCCC2)cc1`, the max response was 26.7%.

For `COc1ccc(-c2nn(CCC#N)cc2C(=O)O)cc1`, the max response is 0.75%.

Regarding `COC(=O)c1nc(NC(=O)c2ccc(C(C)(C)C)cc2)n[nH]1`, the max response was 4.76%.

Consider `Cc1ccc(NC(=O)CSc2cccc3cccnc23)c(C)c1`, for which the max response is 21%.

For `O=C(NC(=S)Nc1ccc(Cl)cc1Cl)C1CC1`, the max response was 39.5% (active).

In the case of `Cc1c(C(=O)N2CCCc3ccccc32)sc2nc(-c3ccccc3)cn12`, the max response was 7.76% (active).

On to `Cc1cc(C)cc(C(=O)NC(=S)Nc2ccc3[nH]c(=O)[nH]c3c2)c1`, for which the max response was -3.08%.

With `O=C(CCl)NNc1cccc(Cl)n1`, the max response was 26.1% (active).

For the molecule `CC1CCc2sc(C(=O)N/N=C/C3CCCCC3)cc2C1` (configuration not stated), the max response was 8.2%.

Consider `CCOC(=O)CNc1nc2ccccc2n2c(C)nnc12`, for which the max response was 7.6%.

Regarding `C=CCc1ccccc1OCC(O)CN1CCN(CCO)CC1` (configuration not stated), the max response is -1.25%.

In the case of `COc1ccc2cc(S(=O)(=O)Nc3ccccn3)ccc2c1`, the max response is -3.68%.

Turning to `Cc1ccc(Cn2ccc(NC(=O)c3cc(C(C)C)on3)n2)cc1`, the max response is 48% (active).

For `CC1CN(C(=S)SCC(=O)c2ccccc2)CC(C)O1` (configuration not stated), the max response was 34.8% (active).

Turning to `Cc1cccc(OCCC(=O)Nc2ccccc2C(N)=O)c1`, the max response was 12.6%.

Take `O=C(CN1CCN(S(=O)(=O)c2ccc(Cl)s2)CC1)NCc1ccc(Cl)cc1`: the max response was 30.7% (active).

`COc1cc(OC)cc(C(=O)OCC(=O)Nc2ccc(F)cc2F)c1`: the max response is 1.53%.

As to `CCn1c(SC)nc(O)c(C(c2ccc(OC)c(O)c2)c2c(O)nc(SC)n(CC)c2=O)c1=O`, the max response is 18.8%.

Regarding `COc1cccc(-n2c(N)cc(=O)nc2SCC(=O)Nc2cc(C)on2)c1`, the max response is -3.66%.

As for `CC(Oc1ccccc1[N+](=O)[O-])C(=O)N/N=C/c1ccoc1` (configuration not stated), the max response is -2.14%.

As to `CN(CC(=O)NCc1ccncc1)S(=O)(=O)c1ccc(Br)cc1`, the max response is -0.724%.

`Cc1cc2cc3c(N)[nH]nc3nc2cc1C`: the max response is 20.7% (active).

As to `CC1CCCCC1NC(=O)CSc1nnc(-c2ccncc2)n1CCCN(C)C` (configuration not stated), the max response is -2.68%.

With `CN=c1scc(-c2cc(OC)ccc2OC)n1/N=C/c1c(C)[nH]c2ccccc12`, the max response was 15.1% (active).

Turning to `Cc1nc2nc(SCC(=O)c3ccccc3)[nH]c2cc1Br`, the max response is 1.25%.

As for `CC1CN(S(=O)(=O)c2ccccc2)C(C)CN1S(=O)(=O)c1ccccc1` (configuration not stated), the max response was -3.63%.

Regarding `COc1ccc(/C=N/OCC(=O)N(Cc2ccccc2)c2ccccc2C(=O)O)cc1`, the max response was -1.3%.

With `O=C(COc1ccc(Cl)cc1Cl)NCCCNC(=O)c1cnccn1`, the max response was -1.68%.

As to `Cc1ccc(C2=C/C(=C\c3cccnc3)C(=O)O2)cc1`, the max response was -1.01%.

For the molecule `N/C(=N\OC(=O)CCc1ccccc1)c1cccnc1`, the max response is 27.3% (active).

In the case of `O=C(/C=C/c1ccc2c(c1)OCO2)NCc1cn2cc(Cl)ccc2n1`, the max response was 2.11%.

For `O=S(=O)(NCC1CC1)c1ccc(F)c(Cl)c1`, the max response was 0.9%.

`Cc1ccc(NC(=O)c2c(NC(=O)CCC(=O)O)sc3c2CCCCC3)cc1`: the max response was 39.3% (active).

Regarding `COc1cc(OC)c(NS(=O)(=O)c2cn(C)cn2)cc1Cl`, the max response was -0.545%.

Consider `C=CCCC(=O)Nc1nc(C)c(-c2csc(Nc3ccc(Cl)cc3)n2)s1`, for which the max response is -1.48%.

On to `O=C(Nc1cccnc1)c1ccc(Cl)cc1[N+](=O)[O-]`, for which the max response is -1.02%.

In the case of `COc1ccc(N2CCN(C(=O)CSc3ncnc4c3cnn4-c3ccc(OC)cc3)CC2)cc1`, the max response is -1.01%.

`Cc1ccc(OCc2nc3ccccc3n2C)cc1`: the max response was 26.1% (active).

As for `O=C(COC(=O)c1ccc(Cl)nc1)NCc1cccs1`, the max response is -2.61%.

For the molecule `C/C(N)=C(/C#N)C(=O)COC(=O)c1cc(-c2cccc(Br)c2)nc2ccccc12`, the max response was 0.776%.

In the case of `CCOc1ccc(C(=O)COC(=O)c2ccc(-n3cnnn3)cc2)cc1`, the max response was 1.17%.

On to `Cc1cccc(CS(=O)(=O)c2ncc(Cl)c(C(=O)Nc3ccc(F)cc3)n2)c1`, for which the max response was 30.3% (active).

On to `C=CCNc1cnn(-c2ccc(C)cc2)c(=O)c1Cl`, for which the max response is 66.7% (active).

As to `COc1ccc(Nc2oc(-c3ccccc3Cl)nc2C#N)cc1`, the max response was 9%.

For `CCN(CC)C(=O)CSc1ncnc2c1cnn2-c1ccccc1`, the max response was 38.4% (active).

`CC(=O)n1cc([C@@H]2C=C(C(=O)N3CCN(Cc4ccc5c(c4)OCO5)CC3)O[C@H](OCc3ccc(CO)cc3)C2)c2ccccc21`: the max response is 0.854%.

For `Cn1c(NC(=O)c2ccc3c(c2)OCO3)cc(=O)n(C)c1=O`, the max response was -4.72%.

Regarding `CC(Sc1nnnn1C)C(=O)NC(=O)NC1CCCCC1` (configuration not stated), the max response is 0.707%.

For `Cc1ccc(/C=N/NC(=O)CSc2ccccn2)o1`, the max response was 17.1%.

`CCSc1nnc(SCC(=O)NNC(=O)c2ccccc2F)s1`: the max response is 6.26%.

Turning to `COc1ccc(S(=O)(=O)N2CCCC(C(=O)NCCCn3ccnc3)C2)cc1OC` (configuration not stated), the max response was -5.51%.

As to `Cc1ccc(NC(=O)Nc2nnc(-c3ccncc3)s2)cc1`, the max response is -1.9%.

In the case of `O=C(NCc1cccc(CNC(=O)Nc2cccc(O)c2)c1)Nc1cccc(O)c1`, the max response is -1.08%.

For `O=C(CSc1nnc(SCc2ccc(Cl)cc2)s1)N/N=C/c1ccccc1Cl`, the max response is 12.5% (active).

In the case of `COc1ccc(NC(=O)NCCN2CCN(c3ccc(C)cc3)CC2)c(Cl)c1`, the max response was -1.67%.

`COc1ccc2c(c1)C(c1cccs1)=NNC(c1cccnc1)=N2`: the max response was 18.1%.

Consider `CC(=O)Nc1ccc(C(=O)N(C2=NC(C)CS2)c2ccc(Cl)cc2)cc1` (configuration not stated), for which the max response is 28.7% (active).

In the case of `CN(C)CCN(Cc1ccccc1)S(=O)(=O)c1csc(C(N)=O)c1`, the max response is -8.34%.

On to `Cc1ccc(S(=O)(=O)N(C)C)cc1NC(=O)c1n[nH]c(=O)c2ccccc12`, for which the max response was -4.46%.

In the case of `COc1ccc(-c2noc(C(C)NS(=O)(=O)c3ccc(NC(C)=O)cc3)n2)cc1` (configuration not stated), the max response was -8.48%.

For the molecule `CCCCn1c(=O)c(C(C)=O)c(O)c2ccccc21`, the max response is 1.86%.

With `Cn1cncc1COC(=O)c1ccc(Cl)cc1`, the max response is 5.18%.

For `CN(C)CCCNC(=O)/C=C/c1ccc(OCc2c(F)cccc2Cl)cc1`, the max response is -2.24%.

Regarding `Cc1c(C)c(C)c(S(=O)(=O)N2CCC3(CC2)OCCO3)c(C)c1C`, the max response is -1.61%.

Regarding `CN(Cc1ccccc1)S(=O)(=O)c1nnc(NC(=O)c2ccccc2F)s1`, the max response was -3.23%.

Consider `COc1ccc2nc(Nc3nc(-c4ccncc4)cs3)sc2c1`, for which the max response was 21.5%.

With `CCNC(=S)NNC(=O)Cc1ccccc1`, the max response was -1.87%.

Consider `Cc1nc(C)c(-c2nnc(-c3cccc(S(=O)(=O)N(C)C)c3)o2)cc1C(=O)NN`, for which the max response was -1.43%.

In the case of `C=CCn1c(=S)sc2c(=O)[nH]c(C)nc21`, the max response was 6.52%.

As to `O=c1[nH]cnc(O)c1C(c1ccc(F)cc1)c1c(O)nc[nH]c1=O`, the max response was -2.78%.

For the molecule `COC(=O)Cc1cnc(NC(=O)CSc2nc(C(C)C)cc(=O)[nH]2)s1`, the max response was -1.1%.

As for `COc1ccc(-c2csc(Nc3ccccn3)n2)cc1`, the max response was 40.4% (active).

With `C=C(C)C(=O)Nc1cccc(C2=NOC3(C2)C[C@H](C(N)=O)N(C(=O)C(c2ccccc2)c2ccccc2)C3)c1` (some centres not stated), the max response was -6.93%.

With `CC1Sc2ccc(S(=O)(=O)CCC(=O)NCc3ccccc3Cl)cc2NC1=O` (configuration not stated), the max response is -2.98%.

With `CCc1ccc(-c2cc(C(=O)NCc3ccco3)c3ccccc3n2)s1`, the max response was 14.1%.

Take `CCn1c(CNc2ccc(OC)cc2)nnc1SCC(=O)c1ccc(OC)cc1`: the max response is 25.8% (active).

Take `COC(=O)CSc1nnc(NC(=O)CCc2ccccc2)s1`: the max response is 14%.

For the molecule `COc1cccc(C(=O)Nc2ccc(NC(=O)c3ccco3)cn2)c1`, the max response was 55.5% (active).

In the case of `CC12CCC(C(=O)N(NC(=O)c3ccccc3O)C1=O)C2(C)C` (configuration not stated), the max response is 11.2% (active).

On to `CCOC(=O)c1c(NC(=O)C2CCN(S(=O)(=O)c3ccc(Cl)cc3)CC2)sc2c1CCCC2`, for which the max response was 25.4% (active).

Take `O=C(c1ccc(F)cc1)C1CCN(Cc2cn[nH]c2-c2ccccc2)CC1`: the max response was -1.57%.

Turning to `O=C(Cc1ccccc1)Nc1c(C(=O)N2CCCCCC2)cnn1-c1ccccc1`, the max response was -1.98%.

Consider `COc1cc(OC)cc(-c2nnc(SCC(=O)Nc3ccc(C(=O)O)cc3)s2)c1`, for which the max response was -1.06%.

`O=C(O)/C=C\C(=O)Nc1ccc(OCc2ccccc2)cc1`: the max response is 21.5%.

As for `COC(=O)c1cccc(C(=O)N2CCCC(Nc3ccc4c(c3)OCCO4)C2)c1` (configuration not stated), the max response is -1.68%.

In the case of `Cc1cc2c(cc1C)N(C(=O)CN1C(=O)c3ccccc3C1=O)C(C)(C)c1ssc(=S)c1-2`, the max response is -0.934%.

Consider `CCOc1ccc(C(=O)NC(=S)Nc2ccc(NC(=O)C(C)C)cc2)cc1[N+](=O)[O-]`, for which the max response was -1.26%.

Consider `C=CCNc1nc(C)nc(OC)n1`, for which the max response is -3.36%.

As to `CC(=O)c1ccc(N2CCN(CC(=O)Nc3ccccc3N3CCOCC3)CC2)cc1`, the max response is -0.941%.

Turning to `CCOC(=O)c1c(-c2ccccc2)oc2cc(Br)c(O)cc12`, the max response was -1.41%.

With `CCOc1ccc2[nH]c(C(=O)N/N=C/c3cccc(OC)c3OC)cc2c1`, the max response was 9.3%.

Take `CN1C(=O)C2(OCCCO2)c2cc(Cl)ccc21`: the max response is 0.948%.

As to `O=C1CCc2cc(S(=O)(=O)N3CCC(C(=O)NCc4ccccc4Cl)CC3)ccc2N1`, the max response is 5.54%.

For the molecule `CC(=O)c1ccc(S(=O)(=O)N2CCN(C(=O)/C=C/c3ccc4ccccc4n3)CC2)cc1`, the max response was -1.24%.

The record behind these values is PubChem BioAssay AID2314 (National Center for Advancing Translational Sciences (NCATS), 2010).
